Records with an inconclusive call do not appear. A number with no mark means an inactive call. Activity calls are given as the source filed them. Calls come from the whole dose curve; as a rule, active = well fitted inhibition curve with a large enough effect; inconclusive = small, poorly fitted or top-dose-only effect; inactive = flat fitted curve, though single readings scatter.
assay: BET inhibitor-based combinations targeting novel dependencies in MECOM-rearranged (r) AML: AML-194 cell line (AID 2202237; note: nearly all actives have a fitted effect of over 40% in size;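 for viability (% of control): plate controls were vehicle wells for no effect and wells without cells for full effect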); conditions: AML-194 (MECOM-r AML) viability, CellTiter-Glo, 48 h; series mostly up to 46 µM; viability (% of control): at the top concentration
How it was run: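 Here, 11-point titrations of each agent were applied to 500 seeded cells and incubated 48 hr; CellTiter-Glo signal, scaled against DMSO and empty wells, was integrated as AUC, then Z-scored within the individual line.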
Potency is the fitted concentration of half-maximal effect.

Row | Structure (SMILES) | viability (% of control) [%] | Potency
1 | Clc1ccccc1CN1CCc2sccc2C1 | 113 | –
2 | Cc1c(-c2ccc(O)cc2)n(Cc2ccc(OCCN3CCCCCC3)cc2)c2ccc(O)cc12 | – | 26.3 µM (active)
3 | CC(=O)N(O)CCCCCNC(=O)CCC(=O)N(O)CCCCCNC(=O)CCC(=O)N(O)CCCCCN | – | 9.34 µM (active)
4 | Cc1nc(N)sc1-c1ccnc(Nc2ccc(N3CCOCC3)cc2)n1 | – | 4.17 µM (active)
5 | C[C@H]1c2cccc(O)c2C(O)=C2C(=O)[C@]3(O)C(O)=C(C(N)=O)C(=O)[C@@H](N(C)C)[C@@H]3[C@@H](O)[C@@H]21 | – | 23.5 µM (active)
6 | CCc1cccc(CC)c1NC(=O)N1Cc2[nH]nc(NC(=O)c3ccc(N4CCN(C)CC4)cc3)c2C1 | – | 9.34 µM (active)
7 | CCCOc1ccc(C(=O)OCCN(CC)CC)cc1N | 104 | –
8 | CC(C)[C@H](C(=O)Nc1ccc(C(=O)NO)cc1)c1ccccc1 | – | 0.833 µM (active)
9 | Cn1c2ccccc2c2c3c(c4c5ccccc5n(CCC#N)c4c21)CNC3=O | – | 4.68 µM (active)
10 | Cc1coc2c1C(=O)C(=O)c1c-2ccc2c1CCCC2(C)C | 96.4 | –
11 | COc1ncnc(NS(=O)(=O)c2ccc(N)cc2)c1OC | 112 | –
